Only a selection was taken, and hits are over-represented in it overall.
Methyltransferases – Primary Screen for Target Class Profiling of Small Molecule Inhibitors of Methyltransferases. purified enzyme, MTase-Glo SAH luminescence; active compounds read low. calls only at 40 µM. actives 3.9% (n = 25,000). AID 1745853, 2022; call rule not given here
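Each enzyme was assayed with SAM and its substrate. SAH formation detected by MTase-Glo luminescence; single-point 40 uM screen[…].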
MTase-Glo ctr – Counterscreen for Target Class Profiling of Small Molecule Inhibitors of Methyltransferases | shares compounds with Methyltransferases | MTase-Glo coupled enzymes, SAH conversion luminescence, no MTase | Potency, µM (titrated, usually from 57.3 µM), without a hit: at the top dose activity change, negative = inhibition, usual class: inhibitors | actives 6% (n = 180); active = well fitted inhibition curve with a large enough effect; note: potency is the fitted concentration of half-maximal effect
An asterisk follows results filed as active; i = inactive; ? = inconclusive; + = active, no number; [ ] = dose if it differs, or a comment. % is set by controls: 0 for no effect and ±100 for the full control effect.

SMILES	Methyltransferases	others
Cc1cccc(NC(=O)N2CCn3cccc3C2C)c1C (stereo not drawn)	i
COc1ccc(CCNS(=O)(=O)c2ccc3[nH]c(=O)[nH]c3c2)cc1OC	i
N#Cc1cnc(N2CC3CCC(C2)N3CC(F)(F)F)s1	+	MTase-Glo ctr=-2%[85.7 µM]
CCn1cc(CN2CCCC23CCN(c2cc(C)nc4ccccc24)CC3)c(C)n1	+	MTase-Glo ctr=0%
CN(C)CCOCC1(C)COc2ccc(C(=O)Nc3ccc4[nH]ccc4c3)cc2N1 (stereo not drawn)	+	MTase-Glo ctr=-1%[85.7 µM]
c1ccc(CN2CCNc3cnc(Nc4ccc(N5CCOCC5)cc4)cc3C2)cc1	+	MTase-Glo ctr=3%[85.7 µM]
COC(=O)c1ncn2c1C(=O)N(c1cc(C)cc(C)c1)C(C)(C(=O)NC1CCCC1)C2 (stereo not drawn)	i
CC1CCC(NC(=O)C2(C)Cn3c(cc4sccc43)C(=O)N2Cc2ccccn2)CC1 (stereo not drawn)	i
COc1ccc(CCN2CCN(CCCc3ccccc3)CC2)cc1OC	i
COc1cccc(-c2ccccc2NC(=O)C2CCN(Cc3ccccc3F)CC2)c1	i
C=C1C(=O)O[C@@H]2CC(C)=C([C@@H](C)CCCOC(C)=O)[C@@H](O)[C@H]12	+
Cc1cccc(NC(=O)Cn2c(=O)oc3cc(S(=O)(=O)N4CCCC4)ccc32)c1C	i
Cn1c(=O)c(-c2c(Cl)cccc2Cl)cc2cnc(Nc3cccc(C(=O)O)c3)nc21	i
C=C[C@H]1[C@H](O[C@@H]2O[C@H](CO)[C@@H](O)[C@H](O)[C@H]2O)OC=C(C(=O)OC)[C@H]1C[C@@H]1N[C@H](C(=O)O)Cc2c1[nH]c1ccccc21	i
COc1cc(C2Oc3c(OC)cc(CCCO)cc3C2CO)ccc1O[C@H]1O[C@H](C)[C@@H](O)[C@H](O)[C@@H]1O (stereo partly drawn)	i
OCCN1CCN(CCCN2c3ccccc3Sc3ccc(Cl)cc32)CC1	i
Cc1cccc(CN2C(=O)c3ccc(-c4ccccc4)n3CC2(C)C(=O)NC2CCCCC2)c1 (stereo not drawn)	i
CCC(NS(=O)(=O)c1cc(-n2cccn2)ccc1OC)C1CC(O)C1 (stereo not drawn)	i
Cc1ccc(C(=O)COC(=O)C(Cc2c[nH]c3ccccc23)NC(=O)c2ccco2)cc1 (stereo not drawn)	i
CCNc1nc2c(s1)C(c1cccc(F)c1)CC(=O)N2 (stereo not drawn)	+	MTase-Glo ctr=?
CCCn1c(=O)c2ccc(Cl)cc2n2c(=O)n(CC(=O)c3cc(C)ccc3C)nc12	i
Cc1ccc(Cl)cc1N1CCN(C(=O)CCc2nnc3n(CC(C)C)c(=O)c4ccccc4n23)CC1	i
O=C(NCc1ccc(F)cc1)c1ccc2c(=O)nc3c(-c4cccc(F)c4)n[nH]n3c2c1	i
CCOC(=O)c1cnc2ccc(Br)cc2c1Nc1cccc(C(C)=O)c1	i
CC1(C(=O)NC2CCCCCC2)Cn2c(cc3occc32)C(=O)N1Cc1cccs1 (stereo not drawn)	i
SMILES	Methyltransferases	others
COc1cccc(N2CCN(C(=O)CCCc3nnc4n5nc(-c6ccccc6)nc5c5ccccc5n34)CC2)c1	i
CC(C)(C)NC(=O)Cn1nc2n(Cc3ccccc3)c(=O)c3ccc(C(=O)NC4CCCC4)cc3n2c1=O	i
CCOc1ccc(C2c3cccn3-c3sc4c(c3CN2C(=O)Nc2ccccc2F)CCCC4)cc1 (stereo not drawn)	i
CCCCN1C(=O)c2cc(C(=O)NCCc3c[nH]c4ccccc34)nn2CC1(C)C(=O)NC1CCCC1 (stereo not drawn)	i
COc1cc(/C=C/C(=O)OC[C@H]2O[C@H](O[C@]3(CO)O[C@H](CO)[C@@H](O)[C@@H]3O)[C@H](O)[C@@H](O)[C@@H]2O)cc(OC)c1O	i
O=C(NC1CCCC1)c1ccc2c(=O)n(Cc3ccccc3)c3nn(Cc4ccccc4F)c(=O)n3c2c1	i
CC1(C(=O)NCc2ccccc2)Cc2ccccc2C(=O)N1Cc1ccc(C(F)(F)F)cc1 (stereo not drawn)	i
O=c1c2ccccc2n2c(SCc3ccccc3)nnc2n1Cc1ccc(F)cc1	i
COc1cccc(-c2cc(-c3cccs3)nc3c(C)noc23)c1	i
Cc1c(Cl)cccc1NC(=O)N1CCn2cccc2C1C (stereo not drawn)	i
CCN(Cc1ccccc1)C(=O)CCn1ccc2cc(S(=O)(=O)N3CCCCC3)ccc21	i
CC/C(=C(\c1ccc(O)cc1)c1ccc(OCCNC)cc1)c1ccccc1	i
CCc1ccc(S(=O)(=O)c2nnn3c2nc(NCc2ccc(OC)cc2)c2ccccc23)cc1	i
COc1ccc(OC)c(CN2CCNc3cc(-c4ccnc(C)c4)ncc3C2)c1	+	MTase-Glo ctr=4%[85.7 µM]
c1ccc(Cn2cc(CN3CCN(c4ccncc4)CC3)c(-c3cc4ccccc4o3)n2)cc1	+	MTase-Glo ctr=5%
COc1cccc(CN2C(=O)c3cc4ccccc4n3CC2(C)C(=O)NCc2ccccc2)c1 (stereo not drawn)	i
CSc1cccc(NC(=O)c2cc3n(n2)CC(C)(C(=O)NC2CCCCC2)N(C)C3=O)c1 (stereo not drawn)	i
COc1ccc(/C=C/C(=O)O[C@@H]2[C@@H](O)[C@@H](O)[C@H](O[C@H]3[C@@H]4C=CO[C@@H](O[C@@H]5O[C@H](CO)[C@@H](O)[C@H](O)[C@H]5O)[C@@H]4[C@@]4(CO)O[C@@H]34)O[C@H]2C)cc1	i
O=C(Nc1ccccc1Cl)c1cnc2ccc(C3CCNCC3)cn12	i
Cc1ccccc1CN1C(=O)c2cc(C3CC3)nn2CC1(C)C(=O)NC1CCCCCC1 (stereo not drawn)	i
CCCn1c(=O)c2ccccc2n2c(=O)n(Cc3cccc(OC)c3)nc12	i
Cc1ccc(CNC(=O)C2(C)Cn3nc(C(=O)NCc4ccc(OC(C)C)cc4)cc3C(=O)N2C)cc1 (stereo not drawn)	i
Cc1noc(C)c1-c1cnc(Nc2ccncc2)c2c1CCO2	+	MTase-Glo ctr=-3%[85.7 µM]
O=C1Nc2ccccc2C12CN([S+](=O)([O-])c1ccccc1)C2	i
Cc1cc2c(cc3n2CC(C)(C(=O)NC2CCCCC2)N(Cc2ccccc2F)C3=O)o1 (stereo not drawn)	i
SMILES	Methyltransferases	others
O=C(NCc1ccccc1)c1ccc2c(=O)nc3c(-c4ccccc4)n[nH]n3c2c1	i
COC(=O)/C=C/c1ccc(O[C@@H]2O[C@H](CO)[C@@H](O)[C@H](O)[C@H]2O)cc1	i
Cc1ccc(CN2C(=O)c3cc4ccccc4n3CC2(C)C(=O)NCc2ccccc2)cc1 (stereo not drawn)	i
O=S(=O)(Nc1ccc(Cl)c(C(F)(F)F)c1)c1ccc2[nH]c3c(c2c1)CCCC3	i
CC(=O)OC1CC(=O)C2(C)C3CC4=C(OC(C)CC4=O)OC3(C)CCC2C1(C)C (stereo not drawn)	+
CN(CCc1nc2ccc(Cl)cc2[nH]1)c1cc(C2CC(O)C2)nc(N)n1 (stereo not drawn)	+	MTase-Glo ctr=-4%
Cn1c(=O)c2ccc(C(=O)NC3CCCC3)cc2n2c(=O)n(CC(=O)NCc3ccccc3)nc12	i
CCCn1c(=O)c2ccc(C(=O)NC(C)CC)cc2n2c(=O)n(CC(=O)NCc3ccc(C)cc3)nc12 (stereo not drawn)	i
COc1ccc2nc([C@H]3CCN(Cc4cccnc4)C3)[nH]c2c1	i
CC/C(=C(\c1ccccc1)c1ccc(OCCN(C)C)cc1)c1ccccc1	i
O=c1[nH]c2ccccc2n1Cc1ccccc1Cl	i
